Results filed as inconclusive are left out. A call without a number means that no potency is given here. Calls of active or inactive are those of the source. Unless noted, calls follow the shape of the full dose curve.

The first experiment in a line: qHTS assay to identify small molecule agonists of the hypoxia (HIF-1) signaling pathway - cell viability counter screen (AID 1224844). Also: nearly all actives have a fitted effect of over 50% in size. Also: potency is read from the fitted curve at half-maximal effect. To be noted: HRE-bla ME-180 viability, CellTiter-Glo luminescence, 17 h; series mostly up to 76.8 µM. A digest of the protocol: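 Cells (HRE-bla ME-180, 2,000 per well) sat 5 hrs at 37C, got compound for 17 hrs, were read for CCF4-AM FRET, and were finally lysed with CellTiter-Glo for a 30 min room-temperature luminescence read.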
(qHTS replaces the single test concentration by a dilution series.)
As to `CCOC(=O)c1ccc(NC(=O)CN2CCCCC2)cc1`, the Potency result is “inactive”.

In the case of `CCOc1ncc(F)c(=O)[nH]1`, the Potency entry is “inactive”.

Take `CC1CCC(C(C)CS)CC1S` (centres undefined): the Potency was 54.9 µM (active).

As for `O=CNNC=O`, the Potency entry was “inactive”.

In the case of `O=C(/C=C/c1ccc([N+](=O)[O-])cc1)c1ccccc1`, the Potency is 24.6 µM (active).

On to `Nc1nc(-c2ccc([N+](=O)[O-])cc2)cs1`, for which the Potency entry was “inactive”.

As for `Cc1oc(=O)oc1COC(=O)[C@@H]1N2C(=O)[C@@H](NC(=O)[C@H](N)c3ccccc3)[C@H]2SC1(C)C`, the Potency entry was “inactive”.

Take `C1=CCC2CC=CC2C1` (centres undefined): the Potency entry was “inactive”.

For the compound `COc1cc(OC)c2ccc(=O)oc2c1`, the Potency entry was “inactive”.

Regarding `CC(C)C1CCC(C(=O)N[C@H](Cc2ccccc2)C(=O)O)CC1` (some centres undefined), the Potency result is “inactive”.

Turning to `C[C@@H]1C[C@H]2[C@@H]3CCC4=CC(=O)C=C[C@]4(C)[C@@]3(F)[C@@H](O)C[C@]2(C)[C@@]1(O)C(=O)COP(=O)(O)O`, the Potency entry was “inactive”.

For the compound `CC(C)COC(=O)c1ccc(O)cc1`, the Potency result was “inactive”.

`COc1ccc(C(=O)NCc2ccc(OCCN(C)C)cc2)cc1OC`: the Potency entry was “inactive”.

As to `CCC(CO)(CO)CO`, the Potency entry was “inactive”.

As for `COc1ccc(-n2nc(C(F)F)cc2-c2ccc(S(C)=O)cc2)cc1` (centres undefined), the Potency result is “inactive”.

For `O=C(O)c1cc(Cl)cc(Cl)c1O`, the Potency entry was “inactive”.

Regarding `C=CC(=O)NC(C)C`, the Potency result was “inactive”.

Take `CC(=O)OCCC(C)CC(C)(C)C` (centres undefined): the Potency entry is “inactive”.

For the compound `CCCCOC(=O)CCCCC(=O)OCCCC`, the Potency result was “inactive”.

`CCCCC(CC)COS(=O)(=O)O` (centres undefined): the Potency entry is “inactive”.

Take `COC(C)(C)OC`: the Potency result is “inactive”.

In the case of `CC1=CC[C@@]23C[C@@H]1C(C)(C)[C@@H]2CC[C@H]3C`, the Potency entry was “inactive”.

With `CC(=O)C(=O)CC(C)C`, the Potency entry is “inactive”.

In the case of `O=C(O)CCS`, the Potency entry was “inactive”.

With `CC(C)(O)CCc1ccccc1`, the Potency result was “inactive”.

The next experiment is described as follows: qHTS assay to identify small molecule agonists of H2AX (AID 1224845; active = well fitted activation curve with a large enough effect in the signal ratio in the repeat runs, not every such curve was filed as active; the % refers to the signal ratio). To be noted: CHO-K1 phospho-H2AX Ser139 HTRF, 3 h; series mostly up to 154 µM. A digest of the protocol: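 Wild-type CHO-K1 cells, plated overnight, exposed 3hr at 37C to 15 concentrations (0.76% DMSO final). Lysed, then HTRF anti-pH2AX (S139) cryptate and anti-H2AX-d2 antibodies, 24 hr room temperature; 665/620 nm emission read.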
Turning to `CCOc1ncc(F)c(=O)[nH]1`, the Potency result was “inactive”.

On to `CC[C@H]1OC(=O)[C@H](C)[C@@H](O[C@H]2C[C@@](C)(OC)[C@@H](O)[C@H](C)O2)[C@H](C)[C@@H](O[C@@H]2O[C@H](C)C[C@H](N(C)C)[C@H]2O)[C@](C)(O)C[C@@H](C)/C(=N\OCOCCOC)[C@H](C)[C@@H](O)[C@]1(C)O`, for which the Potency entry was “inactive”.

On to `Nc1nc(-c2ccc([N+](=O)[O-])cc2)cs1`, for which the Potency entry was “inactive”.

`Cc1oc(=O)oc1COC(=O)[C@@H]1N2C(=O)[C@@H](NC(=O)[C@H](N)c3ccccc3)[C@H]2SC1(C)C`: the Potency result is “inactive”.

For the compound `CC(C)(C)S`, the Potency entry is “inactive”.

`C1=CCC2CC=CC2C1` (centres undefined): the Potency entry was “inactive”.

Consider `CC(C)C1CCC(C(=O)N[C@H](Cc2ccccc2)C(=O)O)CC1` (some centres undefined), for which the Potency entry was “inactive”.

Turning to `CCCCCCOC(=O)CCCCC`, the Potency result was “inactive”.

As to `CO[C@@H]1[C@@H](OC)[C@H](C)[C@@](O)(CC(=O)O)O[C@H]1[C@H](C)[C@H]1O[C@@]2(CC[C@@](C)([C@H]3CC[C@@](C)([C@@H]4O[C@@H]([C@H]5O[C@](C)(O)[C@H](C)C[C@@H]5C)C[C@@H]4OC4C[C@H](OC)[C@@H](OC)[C@H](C)O4)O3)O2)C[C@H](O)[C@H]1C` (some centres undefined), the Potency entry is “inactive”.

Regarding `CCCCCCCCCCCCCCCC(=O)OCC`, the Potency result was “inactive”.

Regarding `COc1ccc(C(=O)NCc2ccc(OCCN(C)C)cc2)cc1OC`, the Potency entry is “inactive”.

For `CC(=O)NNC(C)=O`, the Potency result was “inactive”.

For the compound `CCC(CO)(CO)CO`, the Potency result is “inactive”.

Regarding `COc1ccc(-n2nc(C(F)F)cc2-c2ccc(S(C)=O)cc2)cc1` (centres undefined), the Potency result was “inactive”.

As to `O=C(O)c1cc(Cl)cc(Cl)c1O`, the Potency entry was “inactive”.

For `C=CC(=O)NC(C)C`, the Potency entry was “inactive”.

On to `CCCCC(CC)COS(=O)(=O)O` (centres undefined), for which the Potency result was “inactive”.

On to `COC(C)(C)OC`, for which the Potency entry was “inactive”.

On to `COc1ccc(C2C(=O)c3ccccc3C2=O)cc1`, for which the Potency result was “inactive”.

On to `Cc1ccc(S(=O)(=O)NC(=O)NC2CCCCC2)cc1`, for which the Potency result was “inactive”.

On to `CC(=O)C(=O)CC(C)C`, for which the Potency result is “inactive”.

For `O=C(O)CCS`, the Potency entry is “inactive”.

In the case of `CC(=O)c1ccc[nH]1`, the Potency result is “inactive”.

With `COc1ccc(C)cc1`, the Potency result was “inactive”.

(Values after PubChem BioAssay (Tox21).)
